We go through nine molecules from PubChem BioAssay (NCI).

This is part of a sample that, as a whole, favours compounds with a hit. Of some 83,000 tested, about 20% had one in any assay.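 Step 1: grow cells in 96-well plates. Step 2: add test compound at a single concentration. Step 3: incubate 48 h. Step 4: record percent growth.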 A number with no mark means an inactive call. Calls of active or inactive are those of the source. Rule for the calls: active = growth percent below 10; inactive = the rest.

Among the test systems are SR leukemia; RPMI-8226 leukemia; OVCAR-8 ovarian; OVCAR-5 ovarian; SK-OV-3 ovarian; IGROV1 ovarian; OVCAR-3 ovarian; HS 578T breast; NCI/ADR-RES ovarian; T-47D breast; MDA-MB-435 melanoma; SW-620 colon; MCF7 breast; HCT-116 colon; KM12 colon; OVCAR-4 ovarian; BT-549 breast; HCC-2998 colon.
Common to all, as to assay: NCI-60 one-dose screen, 48 h (100 = growth as untreated, 0 = no growth, -100 = all killed)
Holding throughout (conditions): 10 µM unless noted

Regarding `COc1cc(C2CC(=O)Nc3c2cnn3Cc2ccco2)cc2c1OCCO2` (stereo not drawn), the growth in the assay with SR leukemia was 8.04% (active); with RPMI-8226 leukemia, 77.2%; in the assay on OVCAR-8 ovarian it was 101%; in the assay on OVCAR-5 ovarian it was 86.2%; in the assay with SK-OV-3 ovarian it was 97.7%; in the assay with IGROV1 ovarian it was 56.3%. Moreover, the growth with OVCAR-3 ovarian is 73.9%; in the assay on HS 578T breast it was 83.6%; in the assay with NCI/ADR-RES ovarian, 88.9%; with T-47D breast it was 88.8%; with MDA-MB-435 melanoma, 4.28% (active); with SW-620 colon, 56.6%. For the same molecule, the values for the growth with MCF7 breast, in the assay with HCT-116 colon and with KM12 colon were 54.1%, 72.5% and 48.4%, respectively.
`O=S(=O)(NCCCNc1cc(-c2cn(-c3ccccc3)nc2-c2cccc(O)c2)ccn1)c1ccccc1`: the growth in the assay with SR leukemia is 35.5%; in the assay with RPMI-8226 leukemia it was 32.1%; in the assay with OVCAR-8 ovarian, 46.1%; in the assay on OVCAR-4 ovarian, 59.8%; with IGROV1 ovarian, 59.2%; in the assay with OVCAR-3 ovarian, 58.9%. For the same molecule, the growth with HS 578T breast is 46.9%; with NCI/ADR-RES ovarian, 51.3%; in the assay with T-47D breast, 18.4%; in the assay with BT-549 breast, 44.1%; in the assay on MDA-MB-435 melanoma, 52.3%; in the assay on SW-620 colon it was 25.5%. The growth in the assay with MCF7 breast is 31.6%; with HCT-116 colon, 40%; with HCC-2998 colon it was 22.1%; in the assay on KM12 colon it was 30.1%.
For the molecule `O=C1Nc2ccccc2C12CC(c1ccc(Cl)cc1)=NN2` (stereo not drawn), the growth with SR leukemia is 86.2%; in the assay with OVCAR-8 ovarian, 95.2%; with OVCAR-5 ovarian, 95.8%; with OVCAR-4 ovarian, 98.6%; with SK-OV-3 ovarian it was 107%; in the assay with IGROV1 ovarian, 101%. For the same molecule, the growth with OVCAR-3 ovarian is 116%; with HS 578T breast it was 107%; in the assay with NCI/ADR-RES ovarian, 108%; in the assay with T-47D breast, 91.1%; in the assay with BT-549 breast, 98.5%; with MDA-MB-435 melanoma it was 98.8%. For the same molecule, the growth in the assay on SW-620 colon is 106%; with MCF7 breast it was 91.4%; with HCT-116 colon, 95.3%; in the assay with HCC-2998 colon it was 108%; in the assay with KM12 colon it was 110%.
Take `O=C(O)C(O)C(O)C(=O)O.[NH-]C1CCCCC1[NH-].[Pt+2]` (stereo not drawn): the growth was 117% in the assay on SR leukemia; 110% with RPMI-8226 leukemia; 108% with OVCAR-5 ovarian; 106% with OVCAR-4 ovarian; 105% with SK-OV-3 ovarian; 106% in the assay on IGROV1 ovarian. Moreover, the growth in the assay on OVCAR-3 ovarian was 107%; with HS 578T breast, 109%; in the assay on NCI/ADR-RES ovarian it was 107%; in the assay with T-47D breast, 105%; with BT-549 breast, 108%; with MDA-MB-435 melanoma it was 104%. In addition, the growth in the assay on SW-620 colon is 95%; in the assay with MCF7 breast, 91.9%; in the assay with HCT-116 colon, 95.1%; in the assay on HCC-2998 colon it was 104%; in the assay on KM12 colon it was 96.4%.
In the case of `C/C(Cc1ccc(Cl)cc1)=C(\c1ccc(OCCN2CCCCCC2)cc1)c1ccc(OC(=O)Cc2ccccc2)cc1`, the growth is 1.29% (active) in the assay with SR leukemia; 33% with RPMI-8226 leukemia; 72.1% in the assay with OVCAR-8 ovarian; 73.8% in the assay with OVCAR-5 ovarian; 90.6% with SK-OV-3 ovarian; 44.9% in the assay on IGROV1 ovarian. The growth was 69.6% in the assay on OVCAR-3 ovarian; 62.3% with HS 578T breast; 72.4% with NCI/ADR-RES ovarian; 57.6% in the assay with T-47D breast; 46.3% in the assay on MDA-MB-435 melanoma; 57.4% with SW-620 colon. Also, the growth was 18.6% in the assay on MCF7 breast, 38.2% in the assay with HCT-116 colon, 22.3% in the assay on HCC-2998 colon and 50.2% in the assay on KM12 colon.
As to `O=S(=O)(NCCCNc1cc(-c2cn(-c3ccccc3)nc2-c2ccccc2)ccn1)c1ccc(C(F)(F)F)cc1`, the growth is 39.3% in the assay with SR leukemia; 44.1% with RPMI-8226 leukemia; 54.6% in the assay on OVCAR-8 ovarian; 58.7% in the assay with OVCAR-4 ovarian; 68.9% in the assay with SK-OV-3 ovarian; 59.2% with IGROV1 ovarian. For the same molecule, the growth in the assay with OVCAR-3 ovarian was 72%; in the assay on HS 578T breast, 61%; in the assay with NCI/ADR-RES ovarian, 46.2%; in the assay on T-47D breast, 38.7%; with BT-549 breast, 71.2%; in the assay on MDA-MB-435 melanoma, 50%. The growth in the assay on SW-620 colon is 71.1%; in the assay with MCF7 breast it was 39.2%; in the assay on HCT-116 colon it was 43.2%; in the assay on HCC-2998 colon, 64.1%; in the assay on KM12 colon it was 40.5%.
For the molecule `O=c1c2cccc3c(NC4CCCCC4)ccc(c32)c2nc3ccccc3n12`, the growth is 1.11% (active) with SR leukemia; 75.6% in the assay with RPMI-8226 leukemia; 97.9% in the assay on OVCAR-8 ovarian; 103% in the assay on OVCAR-5 ovarian; 98.3% with SK-OV-3 ovarian; 41.2% in the assay with IGROV1 ovarian. Moreover, the growth in the assay with OVCAR-3 ovarian is 86.8%; with HS 578T breast, 96%; in the assay with NCI/ADR-RES ovarian it was 95.5%; with T-47D breast, 32.5%; in the assay on BT-549 breast it was 94.1%; in the assay with MDA-MB-435 melanoma, 103%. For the same molecule, the growth in the assay on SW-620 colon was 80.1%; in the assay on MCF7 breast, 13.5%; with HCT-116 colon it was 85.3%; in the assay with KM12 colon, 81.1%.
With `CN1C2CCC1/C(=C\c1ccc(Cl)cc1)C1=C2[C@@H](c2ccc(Cl)cc2)C(C#N)=C(N)O1` (stereo partly drawn), the growth is 62.6% in the assay on RPMI-8226 leukemia; 93.3% in the assay with OVCAR-8 ovarian; 84.5% with OVCAR-5 ovarian; 75.6% in the assay with OVCAR-4 ovarian; 94.8% in the assay with SK-OV-3 ovarian; 79.1% in the assay on IGROV1 ovarian. Further, the growth was 92.5% with OVCAR-3 ovarian; 95.1% in the assay on HS 578T breast; 95.8% with NCI/ADR-RES ovarian; 81.7% in the assay on T-47D breast; 97.5% in the assay on BT-549 breast; 91.5% in the assay with MDA-MB-435 melanoma. Further, the growth is 94.3% in the assay on SW-620 colon; 66% in the assay with MCF7 breast; 63.7% with HCT-116 colon; 104% in the assay with HCC-2998 colon; 95% in the assay on KM12 colon.
`OC(c1cccc(C(F)(F)F)c1)c1cnccc1NC1CCCCCC1` (stereo not drawn): the growth was -14.7% (active) in the assay with SR leukemia; 58.2% in the assay on OVCAR-8 ovarian; 79.8% with OVCAR-5 ovarian; 52.7% in the assay with OVCAR-4 ovarian; 71.4% in the assay with SK-OV-3 ovarian; 44.2% in the assay with IGROV1 ovarian. The growth was 57.5% in the assay on OVCAR-3 ovarian; 64.4% with HS 578T breast; 39.2% with NCI/ADR-RES ovarian; -3.18% (active) in the assay on T-47D breast; 71.4% in the assay on BT-549 breast; 32.6% in the assay with MDA-MB-435 melanoma. Also, the growth in the assay on SW-620 colon was 3.19% (active); in the assay on MCF7 breast it was -6.03% (active); with HCT-116 colon, 14.4%; with HCC-2998 colon, -70.1% (active); in the assay on KM12 colon, 3.96% (active).
